The values that follow come from PubChem BioAssay (NCATS).

Molecules are shown by their SMILES. Results filed as inconclusive are left out. The source made the active and inactive calls. Calls come from the whole dose curve; as a rule, active = well fitted cell-killing curve with a large enough effect; inconclusive = small, poorly fitted or top-dose-only effect, or effect the other way; inactive = flat fitted curve, though single readings scatter.

Holding throughout (experiment): Primary qHTS to identify gynecologic anti-cancer compounds using libraries of approved drugs and bioactive compounds (AID 1345084); note: nearly all actives have a fitted effect of over 55% in size
A general note: qHTS replaces the single test concentration by a dilution series.

The test system of one assay is CASKI. The settings on record: Gynecologic cancer cell panel viability, ATPlite luminescence, 48 h; series mostly up to 57.5 µM. Put shortly: (§1)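 Five-concentration response, 48 h; readout is ATP-driven luciferase luminescence.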
In general terms: ATP-based viability assays read luminescence as a measure of living cells.

The next assay has as its system Es-2. The settings on record: Gynecologic cancer cell panel viability, ATPlite luminescence, 48 h; series mostly up to 57.5 µM. A digest of the protocol: as §1
The next assay relates to HeLa. The settings on record: Gynecologic cancer cell panel viability, ATPlite luminescence, 48 h; series mostly up to 57.5 µM. Put shortly: as §1
The subject of the next assay is Hek293T. The following applies: Gynecologic cancer cell panel viability, ATPlite luminescence, 48 h, control line for the selectivity index; series mostly up to 57.5 µM. Put shortly:
as §1

The next assay has as its system JEG-3. The following applies: Gynecologic cancer cell panel viability, ATPlite luminescence, 48 h; series mostly up to 57.5 µM. A digest of the protocol:
as §1

The next assay has as its system OV90. The following applies: Gynecologic cancer cell panel viability, ATPlite luminescence, 48 h; series mostly up to 57.5 µM. A digest of the protocol:
as §1

The test system of another assay is PA-1. The settings on record: Gynecologic cancer cell panel viability, ATPlite luminescence, 48 h; series mostly up to 57.5 µM. A digest of the protocol: as §1
For a further assay, the system named is SKOV3. The following applies: Gynecologic cancer cell panel viability, ATPlite luminescence, 48 h; series mostly up to 57.5 µM. A digest of the protocol:
as §1

Another assay concerns Tov-21-G. The following applies: Gynecologic cancer cell panel viability, ATPlite luminescence, 48 h; series mostly up to 57.5 µM. Put shortly:
as §1
Potency is the fitted concentration of half-maximal effect.

As for `CCOC(=O)C1(c2ccccc2)CCN(CCc2ccc(N)cc2)CC1`, the Potency result with CASKI, in the assay with Es-2, in the assay on HeLa, with Hek293T, in the assay with JEG-3 and with OV90 was “inactive” throughout. Also, the Potency result in the assay on PA-1, in the assay on SKOV3 and in the assay with Tov-21-G was “inactive” in each case.

Turning to `CCC(=O)OC1(c2ccccc2)CCN(C)CC1`, the Potency result with CASKI, in the assay with Es-2, with HeLa, in the assay on Hek293T, with JEG-3 and with OV90 was “inactive” in each case. Further, the Potency entry in the assay with PA-1, in the assay on SKOV3 and in the assay on Tov-21-G was “inactive” throughout.

For the compound `CC(C)NCC(O)c1ccc(N)c(C#N)c1` (stereo unspecified), the Potency result in the assay on CASKI, in the assay with Es-2, with HeLa, in the assay with Hek293T, with JEG-3 and in the assay with OV90 was “inactive” in each case. The Potency entry in the assay with PA-1, in the assay on SKOV3 and in the assay with Tov-21-G was “inactive” each time.

On to `CCc1cc(OC)c(C[C@H](C)N)cc1OC`, for which the Potency entry in the assay with CASKI, in the assay with Es-2, with HeLa, in the assay on Hek293T, in the assay on JEG-3 and in the assay with PA-1 was “inactive” throughout. Also, the Potency result with SKOV3 and with Tov-21-G was “inactive” each time.

Consider `CCC(=O)O[C@H]1CC[C@H]2[C@@H]3CCC4=CC(=O)CC[C@]4(C)[C@H]3CC[C@]12C`, for which the Potency entry in the assay on CASKI, in the assay on Es-2, with Hek293T, in the assay with JEG-3, in the assay on SKOV3 and with Tov-21-G was “inactive” throughout. Further, the values for the Potency in the assay with HeLa and in the assay with PA-1 were 3.55 µM (active) and 15.8 µM (active), respectively.

Regarding `Clc1ccc(CSC(Cn2ccnc2)c2ccc(Cl)cc2Cl)cc1` (stereo unspecified), the Potency result with CASKI, in the assay on Es-2, with HeLa, with JEG-3, in the assay with PA-1 and with Tov-21-G was “inactive” each time.

`O=C(N[C@@H]1N=C(c2ccccc2F)c2cccc3c2N(CC3)C1=O)c1cc2ccccc2[nH]1`: in the assay on HeLa, the Potency was 12.6 µM (active).

For the compound `O=C(CCCCl)c1ccc(F)cc1`, the Potency entry in the assay on CASKI, with Es-2, in the assay on HeLa, with Hek293T, with JEG-3 and in the assay on OV90 was “inactive” each time. Moreover, the Potency entry in the assay on PA-1, in the assay on SKOV3 and in the assay with Tov-21-G was “inactive” each time.

`CC(C)=CCN1CC[C@@]2(C)c3cc(O)ccc3C[C@@H]1[C@@H]2C`: the Potency entry with CASKI, in the assay with HeLa, in the assay on Hek293T, in the assay with JEG-3, in the assay with PA-1 and in the assay with SKOV3 was “inactive” in each case. Moreover, the Potency entry with Tov-21-G was “inactive”. The Potency in the assay on Es-2 was 28.2 µM (active).

Regarding `CC(C)[N+](C)(CCC(C(N)=O)(c1ccccc1)c1ccccc1)C(C)C`, the Potency entry in the assay on CASKI, in the assay with Es-2, with HeLa, with Hek293T, with JEG-3 and in the assay on PA-1 was “inactive” throughout. Also, the Potency entry in the assay with SKOV3 and in the assay on Tov-21-G was “inactive” each time.

For the compound `CCC(OC(C)=O)C(CC(C)NC)(c1ccccc1)c1ccccc1` (stereo unspecified), the Potency in the assay on HeLa is 31.6 µM (active). Moreover, in the assay with Tov-21-G, the Potency entry was “inactive”.

With `CCCCCCCCCCCC[N+](C)(C)CCOc1ccccc1`, the Potency with Es-2 and in the assay on HeLa was 31.6 µM (active) throughout. Besides, in the assay on JEG-3, the Potency entry was “inactive”.

As to `C[C@H](N)[C@H](O)c1ccc(O)c(O)c1`, the Potency result in the assay with CASKI and in the assay on JEG-3 was “inactive” each time. Besides, in the assay on SKOV3, the Potency is 25.1 µM (active).

Turning to `Oc1ccc2[nH]cc(CCCCN3CC=C(c4ccccc4)CC3)c2c1`, the Potency entry in the assay on CASKI, in the assay with Es-2, in the assay on HeLa, in the assay with JEG-3, in the assay with OV90 and in the assay with SKOV3 was “inactive” throughout. Besides, in the assay with Tov-21-G, the Potency result was “inactive”.

For `CC[C@]1(O)CC[C@H]2[C@@H]3CCC4=CCCC[C@@H]4[C@H]3CC[C@@]21C`, the Potency result with CASKI and in the assay with JEG-3 was “inactive” in each case.

Regarding `Cc1nnc2n1-c1sc(CCc3ccc(CC(C)C)cc3)cc1C(c1ccccc1Cl)=NC2C` (stereo unspecified), the Potency result in the assay on CASKI and in the assay on JEG-3 was “inactive” each time.

With `C[C@]12CC[C@H](O)CC1=CC[C@@H]1[C@@H]2CC[C@]2(C)C(=O)CC[C@@H]12`, the Potency result in the assay with CASKI, in the assay with Es-2, in the assay on Hek293T, in the assay on JEG-3, in the assay with OV90 and in the assay with PA-1 was “inactive” throughout. Also, the Potency entry with SKOV3 and in the assay with Tov-21-G was “inactive” throughout. Moreover, the Potency in the assay with HeLa was 14.1 µM (active).

As to `CN1C(=O)CN=C(c2ccccc2)c2cc(Cl)ccc21`, the Potency result with CASKI, in the assay on Es-2, in the assay on HeLa, with Hek293T, in the assay with JEG-3 and in the assay on OV90 was “inactive” in each case. For the same compound, the Potency entry in the assay on PA-1 and with Tov-21-G was “inactive” each time.

`COc1cc(C[C@@H](C)N)c(OC)cc1Br`: the Potency result in the assay with Es-2, in the assay on HeLa, with Hek293T, with JEG-3, in the assay with PA-1 and in the assay on SKOV3 was “inactive” in each case. In addition, the Potency result with Tov-21-G was “inactive”.

On to `CN1C(=O)CN=C(c2ccccc2)c2cc([N+](=O)[O-])ccc21`, for which the Potency entry with CASKI, in the assay with Es-2, in the assay on HeLa, with Hek293T, in the assay with JEG-3 and in the assay on OV90 was “inactive” in each case. For the same compound, the Potency entry in the assay with PA-1 and with Tov-21-G was “inactive” each time.
